# MITF inh – MITF inhibitors, primary screen, biochemical, AlphaScreen, human; AlphaScreen MITF homodimerization, bead proximity signal; inhibition, % at 2.6 µM; 650,000 tested, 0.91% active; AID 1259374, 2018; in the data active means inhibition above about 50%;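 further: 0% = vehicle wells with protein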
# Target sequence (O75030 whole entry, looked up): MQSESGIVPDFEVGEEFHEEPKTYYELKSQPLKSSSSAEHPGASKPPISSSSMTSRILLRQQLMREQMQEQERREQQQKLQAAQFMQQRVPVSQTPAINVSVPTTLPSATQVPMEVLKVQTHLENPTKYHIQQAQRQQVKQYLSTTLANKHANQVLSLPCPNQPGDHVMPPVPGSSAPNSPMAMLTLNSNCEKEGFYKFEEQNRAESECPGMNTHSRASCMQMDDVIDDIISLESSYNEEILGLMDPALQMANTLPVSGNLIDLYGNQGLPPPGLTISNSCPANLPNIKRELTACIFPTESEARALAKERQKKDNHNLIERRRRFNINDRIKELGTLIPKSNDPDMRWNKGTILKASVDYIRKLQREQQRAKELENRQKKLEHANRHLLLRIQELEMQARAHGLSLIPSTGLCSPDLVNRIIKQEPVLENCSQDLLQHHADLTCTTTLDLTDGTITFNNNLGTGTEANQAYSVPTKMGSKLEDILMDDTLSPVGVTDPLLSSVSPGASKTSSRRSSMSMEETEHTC
# GPR151 ag – activators of human GPR151, primary screen, cell-based, PathHunter beta-arrestin, luminescence; G-protein coupled receptor 151 (Homo sapiens), Q8TDV0; PathHunter beta-arrestin GPR151 cells; activation, % at 11.2 µM; 650,000 tested, 1% active; in the data active means activation above about 4.9%;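 further: 0% = median of compound wells and 100% = cells with positive control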
# TEAD-YAP block – TEAD-YAP interaction inhibition, primary screen, TEAD-YAP interaction inhibitor project, luminescence, HEK-TIYL cells. AID 1259422, 2018. 640,000 tested, 1.4% active. inhibition, % at 9.12 µM. TEAD-Gal4/YAP UAS-luciferase luminescence; in the data active means inhibition above about 32%;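 further: 0% = median of test compound wells and 100% = reference inhibitor wells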
# FBW7 activator – FBW7 E3 ligase activators, primary screen, biochemical, AlphaScreen, human | AlphaScreen FBW7–phospho-cyclin E peptide binding, activator screen | normalized activity (activation), % at 26.1 µM | AID 1259310, 2017 | 650,000 tested, 0.13% active; in the data active means normalized activity above about 1.9%;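 further: purified mutant Fbw7 with reduced substrate affinity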
# * marks the source's active call; other numbers are inactive results; . = no result shown. Sampled rows, rich in hits. Any-hit rate of the full collection: about 3.5%.
SMILES,MITF inh,GPR151 ag,TEAD-YAP block,FBW7 activator
CCOc1cc(CN2CCN(Cc3cccc(F)c3)CC2)ccc1OC,43,0,3,0
O=S(=O)(c1ccc2ccccc2c1)N1CCN(Cc2ccccc2)CC1,21,2,4,0
COc1ccccc1-c1ccc(/C=C/C(=O)c2ccco2)o1,11,-1,-49,1
COc1cc(/C=C(/C#N)C(=O)Nc2cccc(C)c2)cc(Br)c1O,-4,-1,3,0
CC(=O)Nc1ccc(Nc2nc(Nc3ccncn3)nc3c2ncn3-c2ccccc2)cc1,5,2,14,5.1*
CC/C(C)=N/NC(=O)c1n[nH]c2c1CCC2,-23,4,43*,0
Cc1ccc(N2CCN(C(=O)CC(C)(C)CC3=NS(=O)(=O)c4ccccc4N3)CC2)c(C)c1,7,0,47*,0
O=C(O)c1ccc(Nc2nc(-c3ccc(O)c(O)c3)cs2)cc1,92*,-2,-4,0
COCC1CCCN(Cc2c(C(=O)N3CCCN(C)CC3)nc3sccn23)C1 (configuration not stated),8,0,1,0
O=C(c1ccco1)N1CCN(C(=O)c2ccco2)CC1,-2,0,-4,0
COc1ccc(OC)c(N/C=C/C(=O)c2ccccc2)c1,10,-9,95*,0
CN1CCC(Oc2ccc(C(=O)Nc3ccc4[nH]ncc4c3)cn2)CC1,34,-1,88*,0
COc1ccc(NC(=O)CSc2nc3cc4c(cc3cc2C#N)OCCO4)c(OC)c1,25,-1,83*,0
Cc1cc(C)c2c(c1)CC(C)(C)C(=O)C2=O,6,0,3,0
COc1ccc(CCNc2cc(C)nc(N3CCOCC3)n2)cc1,2,1,-9,0
COc1ccccc1OCCCOc1ccc(C)cc1OC,2,-1,-37,0
O=C(O)c1ccccc1C(=O)Nc1ccc(Oc2cccc3ccccc23)cc1,10,2,82*,0
COc1ccc(CN2CCN(C(=O)c3ccco3)CC2)cc1,39,1,-4,0
COc1ccccc1/C=C/CN1CCN(Cc2ccccc2)CC1,38,0,-2,0
COc1ccc(CN2CCN(Cc3cc(OC)c4c(c3)OCO4)CC2)cc1OC,34,0,9,0
O=C1Nc2ccccc2/C1=C\c1nc2ccccc2c(=O)n1-c1cccc([N+](=O)[O-])c1,20,3,41*,0
CCN(CC)c1cc(-c2ccccn2)nc(-c2ccccn2)n1,113*,1,86*,-1
CCOC(=O)C1CCN(c2c(NCc3ccc(OC)cc3)c(=O)c2=O)CC1,-10,0,58*,0
Cc1ccccc1NC(=O)CSc1nc2cc3c(cc2cc1C#N)OCCO3,7,0,58*,0
COC(=O)c1c(NC(=O)c2ccc(C)cc2)sc2c1CCCCC2,6,-1,-1,0
SMILES,MITF inh,GPR151 ag,TEAD-YAP block,FBW7 activator
CCN1C(=O)CC(C(=O)Nc2cccc(C(=O)O)c2)SC1=Nc1cccc(Cl)c1 (configuration not stated),-3,0,-6,0
COc1ccc(/C(C)=N\NC(=O)c2cc(-c3c(C)nn(-c4ccccc4)c3C)n[nH]2)cc1,15,-1,44*,0
CCCCC[C@H](O)/C=C/[C@H]1[C@H](O)CC(=O)[C@@H]1CCCCC(=O)O,12,-3,.,.
O=C(O)C1CSC(c2ccncc2)N1 (configuration not stated),8,1,-3,0
COc1ccc2[nH]c(=O)c(CN(CCO)S(=O)(=O)c3ccc(Cl)cc3)cc2c1,-3,0,-15,0
CC1(C)c2ccccc2N(CC(=O)NCc2ccccc2)C12C=Cc1cc([N+](=O)[O-])ccc1O2 (configuration not stated),3,0,3,0
COc1cccc(C2=CC(c3ccc(F)c(Br)c3)n3ncnc3N2)c1 (configuration not stated),-12,-1,0,0
CCOC(=O)C1(Cc2ccc(Cl)cc2)CCN(C(=O)C2CCN(C(C)=O)CC2)CC1,7,-1,-15,0
CCN1CCN(c2ncc3c(n2)CC(c2cc(OC)c(OC)c(OC)c2)CC3=O)CC1 (configuration not stated),-7,0,47*,0
O=C(NCC1CCCCC1)C1CCCN1C(=O)NC1CCCCC1 (configuration not stated),4,0,3,0
Cc1ccc(Nc2nc(NCc3ccccc3)c3ccccc3n2)cc1,5,0,36*,0
O=C(Cc1ccccc1)c1ccc(O)cc1O,12,1,-5,0
CCOC(=O)CN1CCN(c2ccc(Br)cn2)CC1,-8,-1,44*,0
CCCCc1ccc(-c2nc(Nc3ccc(C(F)(F)F)cc3)c3ccccc3n2)cc1,-8,0,38*,0
CC(=O)N(C1=C(N(C)C)C(=O)c2ccccc2C1=O)c1ccc(Cl)cc1,6,-3,73*,0
Nc1ccc(Oc2ccc3c(c2)C(=O)N(c2cccc(N)c2)C3=O)cc1,10,1,-27,3.4*
COc1cc(Br)cc(/C=N/NC(=O)c2ccccc2Br)c1O,38,1,3,0
CC[n+]1c(/C=C2\Sc3oc4ccccc4c3N2C)ccc2cc(C)ccc21,14,0,44*,0
COc1cccc(CC2(CO)CCN(C(=O)Cn3cnnn3)CC2)c1,11,-2,4,0
O=c1[nH]cnc2c1ncn2[C@@H]1O[C@H](CO)[C@@H](O)[C@H]1O,-4,-1,-4,0
CCCOC(=O)c1[nH]c2c(c1C)C(=O)CC(c1ccco1)C2 (configuration not stated),-8,1,56*,0
CC(=O)Nc1ccc(Nc2nc(N3CCC(N4CCOCC4)CC3)nc3c2ncn3-c2ccsc2)cc1,-8,-1,46*,0
CSCCC(NC(=O)CCN1C(=O)c2ccccc2C1=O)C(=O)O (configuration not stated),4,1,1,0
CCOC(=O)C1=C(C)NC(=O)NC1c1cc(OC)c(OC)cc1Br (configuration not stated),-6,1,1,0
CC1=C(C(=O)NC2CCCC2)C2(CCCCCC2)OC1=O,18,0,-2,0
O=C1C(Cl)=C(NCCN2CCCCC2)C(=O)c2ccccc21,9,-4,41*,0
c1ccc2[nH]c(-c3nc4ccccc4o3)nc2c1,10,-11,84*,0
c1cc(-n2cnc3c(NCCN4CCOCC4)nc(Nc4ccc(N5CCOCC5)cc4)nc32)cs1,-17,1,62*,0
OC1CCC(Nc2nc(NC3CCN(Cc4ccccc4)CC3)c3ncn(Cc4ccc(C(F)(F)F)cc4)c3n2)CC1 (configuration not stated),2,3,49*,0
COc1cc(Cl)cc(/C=N/NC(=O)c2ccccc2O)c1O,45,0,75*,-3
